Tested on: Vero E6 infected with SARS-CoV-2
Test: inhibition of SARS-CoV-2 cytopathic effect; higher = more antiviral protection, active = above 15
Details: 48 h

Measured: inhibition of SARS-CoV-2 cytopathic effect

NCCC(=O)N[C@@H](Cc1c[nH]cn1)C(=O)O [carnosine]
inactive: 1 nM -0.87% | 8.33 nM -1.74% | 100 nM -2.85% | 833.33 nM -2.56% | 10000 nM -17.4%

CO[C@H]1CC[C@@H](C(=O)c2ccc3nc4c(cc3c2)CCCO4)CC1
inactive: 1 nM -1.37% | 8.33 nM 0.02% | 100 nM -1.45% | 833.33 nM -0.98% | 10000 nM -2.81%

O=C(O)c1ccccc1Nc1cc(Cl)ccc1C(=O)O [lobenzarit]
inactive: 1 nM 0.49% | 8.33 nM -0.08% | 100 nM 0.37% | 833.33 nM 2.27% | 10000 nM -3.63%

C=C[C@@H]1C[C@]1(NC(=O)[C@@H]1C[C@@H]2CN1C(=O)[C@H](C(C)(C)C)NC(=O)O[C@@H]1C[C@H]1CCCCCc1nc3ccc(OC)cc3nc1O2)C(=O)NS(=O)(=O)C1CC1 [grazoprevir]
inactive: 1 nM -0.59% | 8.33 nM -3.18% | 100 nM -2.52% | 833.33 nM 1.78% | 10000 nM 1.23%

COC(=O)Nc1nc2cc([S+]([O-])c3ccccc3)ccc2[nH]1 (stereo not given) [oxfendazole]
inactive: 1 nM 3.62% | 8.33 nM 1.23% | 100 nM 6.94% | 833.33 nM 0.7% | 10000 nM -1.5%

CC(=O)[C@@]1(O)CC[C@H]2[C@@H]3C=C(Cl)C4=CC(=O)[C@@H]5C[C@@H]5[C@]4(C)[C@H]3CC[C@@]21C
inactive: 1 nM -4.45% | 8.33 nM -5.77% | 100 nM -6.29% | 833.33 nM -6.05% | 10000 nM -4.41%

COC(=O)Nc1nc2cc(C(=O)c3ccc(F)cc3)ccc2[nH]1 [flubendazole]
inactive: 1 nM -1.07% | 8.33 nM 0.53% | 100 nM 0.32% | 833.33 nM 0.07% | 10000 nM -2.34%

C[C@H](CCC(=O)O)[C@H]1CC[C@H]2[C@@H]3C[C@H](O)[C@@H]4C[C@H](O)CC[C@]4(C)[C@H]3CC[C@]12C [Hyodeoxycholic acid (HDCA)]
inactive: 1 nM -1.55% | 8.33 nM 0.2% | 100 nM 1% | 833.33 nM 2.52% | 10000 nM -1.93%

CCOC(=O)c1cc(C#N)c(N2CCC(C(=O)NS(=O)(=O)Cc3ccccc3)CC2)nc1C
inactive: 1 nM 3.08% | 8.33 nM 2.38% | 100 nM 0.44% | 833.33 nM 1.19% | 10000 nM -2.86%

CCCC(=O)Nc1ncnc2c1ncn2[C@@H]1O[C@@H]2COP(=O)(O)O[C@H]2[C@H]1OC(=O)CCC [bucladesine]
inactive: 1 nM -1.3% | 8.33 nM -3.37% | 100 nM -2.82% | 833.33 nM 0.58% | 10000 nM 1.04%

CN(CCOc1ccc(CC2SC(=O)NC2=O)cc1)c1ccccn1 (stereo not given) [rosiglitazone]
inactive: 1 nM -1.76% | 8.33 nM -2.53% | 100 nM -4.45% | 833.33 nM -0.37% | 10000 nM 1.48%

OC(CCN1CCCCC1)(c1ccccc1)c1ccccc1 [pridinol]
inactive: 1 nM 3.98% | 8.33 nM 4.59% | 100 nM -0.32% | 833.33 nM -9.56% | 10000 nM 0.53%

CC(C)(C)Sc1c(CC(C)(C)C(=O)O)n(Cc2ccc(Cl)cc2)c2ccc(OCc3ccc4ccccc4n3)cc12 [quiflapon]
inactive: 1 nM 1.81% | 8.33 nM 0.25% | 100 nM -1.43% | 833.33 nM 1.93% | 10000 nM 1.66%

Cn1c(=O)c2c(ncn2CC(=O)O)n(C)c1=O [acefylline]
inactive: 1 nM -0.43% | 8.33 nM 3.14% | 100 nM 12.4% | 833.33 nM 0.66% | 10000 nM 0.73%

COc1cc2c(cc1OC)-c1c/c(=N\c3c(C)cc(C)cc3C)n(C)c(=O)n1CC2 [trequinsin]
inactive: 1 nM 1.9% | 8.33 nM 2.01% | 100 nM -0.55% | 833.33 nM 3.41% | 10000 nM 6.34%

CN1C(=O)C(Cc2c[nH]c3ccccc23)NC1=S (stereo not given) [necrostatin-1]
inactive: 1 nM 1.27% | 8.33 nM -1.34% | 100 nM 2.85% | 833.33 nM 1.03% | 10000 nM 1.43%

Cc1ncc([N+](=O)[O-])n1CC(O)CCl (stereo not given) [ornidazole]
inactive: 1 nM -2.81% | 8.33 nM 0.99% | 100 nM 1.14% | 833.33 nM -1.29% | 10000 nM 1.51%

CN[C@H](CNC(=O)N1CCC[C@@H]([C@@H](OCCNC(=O)OC)c2cccc(Cl)c2)C1)C[C@H]1CCCOC1
inactive: 1 nM 1.34% | 8.33 nM -1.3% | 100 nM 1.14% | 833.33 nM -0.1% | 10000 nM 3.16%

Reference: the supplement of paper PMC13380429
